Bioassay records (PubChem BioAssay)
This is a sample that favours compounds with a hit; in the whole collection about 2.4% have one here.
POLB inh: DNA polymerase beta (human) inhibition | P06746 | Potency, µM (top dose mostly 114 µM), for inactives: top-dose activity change, negative = inhibition, actives largely listed as inhibitors | AID 485314 | hit rate 1.3% among 340,000 | Pol beta primer extension/strand displacement, fluorescence kinetic; note: potency is the fitted concentration of half-maximal effect; % is set by controls: 0 for no effect and ±100 for the full control effect
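Pol beta (10 nM) and compounds were preincubated 15 min at room temperature, then 50 nM substrate (final) started primer extension/strand displacement. Reads were taken at 0 and 10 min; concentration-response data were fitted to a four-parameter Hill equation.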
Pol kappa inh-1: inhibitors of human DNA polymerase kappa; Q9UBT6; purified Pol kappa, fluorescent DNA synthesis assay, 10 min; Potency, µM (titrated, usually from 107 µM), without a hit: top-dose activity, negative = inhibition, most hits filed as inhibitors; hit rate 0.53% among 400,000; note: potency is the fitted concentration of half-maximal effect; % is set by controls: 0 for no effect and ±100 for the full control effect
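Readout: fluorescence, taken kinetically at 0 and 10 min. Conditions: 10 nM Pol kappa, 15 min RT compound preincubation, 50 nM substrate final. Controls: enzyme-free buffer wells.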
Pol eta inh-1: DNA polymerase eta (human) inhibition. Q9Y253. recombinant Pol eta, fluorescent DNA replication assay. Potency, µM (top dose mostly 114 µM), inactives show top-dose activity change, negative = inhibition, most hits filed as inhibitors. hit rate 1.2% among 390,000; note: potency is the fitted concentration of half-maximal effect; % is set by controls: 0 for no effect and ±100 for the full control effect
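Pol eta (10 nM) was preincubated with compounds for 15 min at room temperature, after which fluorescent replication substrate (50 nM final) was added to start the reaction. Fluorescence was read kinetically at 0 and 10 min.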
L3MBTL1 inh-1: blocks human L3MBTL1; Q9Y468; AlphaScreen L3MBTL1–H3K9me1 peptide binding; Potency, µM (series often up to 57.1 µM), for inactives: top-dose activity, negative = inhibition, hits mostly inhibitors; hit rate 0.66% among 230,000; AID 485360; note: potency is the fitted concentration of half-maximal effect; % is set by controls: 0 for no effect and ±100 for the full control effect; nearly all actives have a fitted effect of over 60% in size
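AlphaScreen assay: L3MBTL1 (50 nM final) was preincubated 30 min at room temperature with biotinylated H3(1-15)K9me1 peptide (75 nM final), then 30 min with library compounds; streptavidin donor and nickel chelate acceptor beads (10 ug/mL final) added, 30 min dark.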
POLI inh: DNA polymerase iota (human) inhibition. Q9UNA4. Pol iota fluorescent replication assay, 10 min. Potency, µM (titrated, usually from 115 µM), for inactives: top-dose activity, negative = inhibition, most hits filed as inhibitors. hit rate 1% among 390,000; note: potency is the fitted concentration of half-maximal effect
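Pol iota at 10 nM preincubated 15 min with compounds at room temperature; reaction started with fluorescent substrate, 50 nM final. Fluorescence read kinetically at 0 and 10 min; buffer-only wells as negative control.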
L3MBTL1 inh-2: L3MBTL1 binding inhibition validated | shares compounds with L3MBTL1 inh-1 | L3MBTL1 methyl-lysine binding inhibition, biochemical qHTS | Potency, µM, usual class: inhibitors | hit rate 91% among 500 | AID 540279; note: potency is the fitted concentration of half-maximal effect; nearly all actives have a fitted effect of over 70% in size
AlphaScreen ctr2: counter-screen for L3MBTL1 inhibitors: AlphaScreen signal interference. shares compounds with L3MBTL1 inh-1. AlphaScreen counterscreen, signal inhibition. Potency, µM (titrated, usually from 57.1 µM), without a hit: at the top dose activity change, negative = inhibition, usual class: inhibitors. 500 tested, under 10 active. AID 602224; note: potency is the fitted concentration of half-maximal effect; 0% is about no effect
BAZ2B inh: confirmation of human BAZ2B bromodomain inhibitors. shares compounds with Pol kappa inh-1. AlphaScreen BAZ2B / biotin-H3K14Ac peptide displacement. hit rate 100% among 25. Potency, µM, hits mostly inhibitors; calls by dose curve
BAZ2B bead ctr: interferes with AlphaScreen signal in BAZ2B counterscreen; shares compounds with Pol kappa inh-1; AlphaScreen biotin-His6 peptide bead counterscreen, signal decrease; Potency, µM (series often up to 57.1 µM), for the others: top-dose activity change, negative = inhibition, actives largely listed as inhibitors; 25 tested, under 10 active;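 active = clear concentration-dependent signal drop in the bead assay lacking the target, so a primary-screen artifact; inconclusive = weak, partial or single-dose response; inactive = no response, so a real primary hit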
PGK validate: blocks T. brucei phosphoglycerate kinase | TbPGK coupled GAPDH assay, Kinase-Glo luminescence | AID 686980 | hit rate 79% among 500 | Potency, µM (series often up to 57.5 µM), for inactives: at the top dose activity change, negative = inhibition, actives largely listed as inhibitors | shares compounds with Pol kappa inh-1; note: potency is the fitted concentration of half-maximal effect; % is set by controls: 0 for no effect and ±100 for the full control effect; nearly all actives have a fitted effect of over 65% in size
Target sequence (P07378 whole entry, looked up): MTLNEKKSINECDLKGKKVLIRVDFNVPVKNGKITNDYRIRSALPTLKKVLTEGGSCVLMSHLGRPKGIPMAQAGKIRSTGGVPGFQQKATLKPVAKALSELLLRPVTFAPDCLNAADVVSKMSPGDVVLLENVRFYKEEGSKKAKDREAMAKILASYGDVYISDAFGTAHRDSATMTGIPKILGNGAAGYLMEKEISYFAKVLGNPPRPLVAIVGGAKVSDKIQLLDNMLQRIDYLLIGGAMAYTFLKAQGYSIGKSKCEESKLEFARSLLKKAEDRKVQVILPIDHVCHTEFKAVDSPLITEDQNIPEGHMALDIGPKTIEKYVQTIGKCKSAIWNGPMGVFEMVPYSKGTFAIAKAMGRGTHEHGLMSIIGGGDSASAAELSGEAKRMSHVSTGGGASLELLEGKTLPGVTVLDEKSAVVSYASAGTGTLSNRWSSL
POLI cherry-pick: Human Pol iota inhibitor confirmatory assay; shares compounds with Pol kappa inh-1; hit rate 77% among 1,500; Pol iota primer extension, TAMRA/BHQ fluorescence; Potency, µM, usual class: inhibitors; note: potency is the fitted concentration of half-maximal effect
GALK confirm: confirmation of human galactokinase (GALK) inhibitors; shares compounds with Pol eta inh-1; purified GALK, Kinase-Glo ATP depletion luminescence; Potency, µM (titrated, usually from 115 µM), for the others: at the highest dose activity, negative = inhibition, most hits filed as inhibitors; hit rate 70% among 150
Target sequence (P51570 whole entry, looked up): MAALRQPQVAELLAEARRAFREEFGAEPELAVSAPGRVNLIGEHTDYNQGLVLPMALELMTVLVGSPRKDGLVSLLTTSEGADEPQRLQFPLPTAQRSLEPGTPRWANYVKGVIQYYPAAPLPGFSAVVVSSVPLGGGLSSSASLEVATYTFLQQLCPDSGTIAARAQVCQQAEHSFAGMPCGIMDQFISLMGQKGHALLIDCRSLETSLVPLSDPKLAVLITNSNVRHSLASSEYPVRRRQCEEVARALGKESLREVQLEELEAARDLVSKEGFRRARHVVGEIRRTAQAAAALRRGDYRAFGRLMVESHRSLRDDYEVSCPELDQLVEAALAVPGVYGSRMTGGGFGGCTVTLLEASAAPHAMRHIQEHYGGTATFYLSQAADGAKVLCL
Redox cycling: counter-screen for GALK inhibitors: redox cycling H2O2 generation; AID 2035; shares compounds with Pol eta inh-1; hit rate 40% among 150; Phenol red-HRP H2O2 redox cycling, absorbance 600 nm; Potency, µM (titrated, usually from 115 µM), for the others: top-dose activity change, negative = H2O2 signal, most hits filed as inhibitors
HEK293 tox: counter-screen for GALK inhibitors: HEK293 cell cytotoxicity | Potency, µM (titrated, usually from 46.1 µM), for the others: top-dose activity change, negative = cytotoxicity, usual class: inhibitors | AID 2547 | HEK-293 viability, ATP luminescence (CellTiter-Glo), 24/48 h | hit rate 10% among 170 | shares compounds with Pol eta inh-1; note: potency is the fitted concentration of half-maximal effect; % is set by controls: 0 for no effect and ±100 for the full control effect
Pol kappa inh-2: Pol kappa (human) inhibition, cherry-pick confirmation; shares compounds with Pol eta inh-1; purified Pol-kappa, fluorescent strand-displacement substrate; Potency, µM, most hits filed as inhibitors; hit rate 76% among 920; note: potency is the fitted concentration of half-maximal effect
Pol eta inh-2: confirmation of human DNA polymerase eta inhibitors. hit rate 64% among 2,600. Potency, µM, actives largely listed as inhibitors. shares compounds with Pol eta inh-1. Pol eta primer extension, TAMRA/BHQ fluorescence, 10 min; note: potency is the fitted concentration of half-maximal effect
An asterisk follows results filed as active; ? = inconclusive; . = no result shown; ! = not active in a repeat; [ ] = remark or other dose. Unless noted, calls come from the whole dose curve; as a rule, active = well fitted curve in the direction sought with a large enough effect; inconclusive = small, poorly fitted or top-dose-only effect, or another doubt; inactive = no such curve, though single readings can be large; an effect the other way counts as inactive or inconclusive.

SMILES | POLB inh | Pol kappa inh-1 | Pol eta inh-1 | L3MBTL1 inh-1 | POLI inh | POLI cherry-pick | Pol eta inh-2 | others
NC(N)=NCCC[C@H](N)C(=O)O | -11%[57.1 µM] | 1%[60.1 µM] | -2%[57.1 µM] | . | ? | . | .
CCCC[C@@H](C)[C@@H](OC(=O)C[C@@H](CC(=O)O)C(=O)O)[C@H](C[C@@H](C)CCCCCC[C@@H](O)C[C@H](O)[C@H](C)N)OC(=O)C[C@@H](CC(=O)O)C(=O)O | . | -2%[60.1 µM] | . | . | . | . | .
CCN(CC(=O)Nc1c(F)cccc1F)C(=O)/C=C/c1ccc2ccccc2n1 | . | 8.9µM* | 1.1µM* | 3.2µM* | 4.5µM* | 9.5* | 19* | L3MBTL1 inh-2=1.7*;AlphaScreen ctr2=8%;BAZ2B inh=14*;BAZ2B bead ctr=?
CC[n+]1c(/C=C/C=C/c2ccc(N(C)C)cc2)sc2ccccc21 | -1% | -32% | ? | ? | 76% | . | . | PGK validate=?
O=C1NC(=O)N(c2ccccc2)C(=O)/C1=C/c1ccc(Sc2ccccc2)o1 | 36% | ? | ? | 50% | 14% | . | .
COc1ccc(CN2C(=O)NC(=O)/C(=C\c3cc(OC)c(OC)c(OC)c3)C2=O)cc1 | -12% | -2% | -10% | . | ? | . | .
Cc1cccc(OCCn2cccc2/C=C2/C(=O)NC(=O)N(Cc3ccco3)C2=O)c1 | 32µM* | 28µM* | 22µM* | 20µM* | 8.9µM* | . | 76* | L3MBTL1 inh-2=?;AlphaScreen ctr2=?
O=C(O)c1cccc2c1NC(C(=O)O)C1CC(Sc3ccccc3[N+](=O)[O-])C(Cl)C21 (configuration not stated) | 2.8µM* | 8.9µM* | 3.2µM* | 2.2µM* | 4µM* | . | . | PGK validate=13µM*
COc1ccccc1-c1nn2c(=O)cc(CN3CCN(C(=O)Nc4ccc(C)cc4Cl)CC3)nc2s1 | -25% | -3%[60.1 µM] | -21% | . | 34% | . | .
CCCCC(C#N)(Cn1cncn1)c1ccc(Cl)cc1 (configuration not stated) | . | 15%[60.1 µM] | . | . | . | . | .
O=C(O)c1ccccc1-c1c2cc(Br)c(=O)cc-2oc2[c]([Hg])c(O)c(Br)cc12 | . | 16µM* | . | . | . | . | .
CNC(=S)S | . | 15%[60.1 µM] | . | . | . | . | .
CC(C)C[C@H](NC(=O)[C@@H](N)Cc1ccccc1)C(=O)N[C@@H](Cc1ccccc1)C(=O)N[C@@H](CCC(N)=O)C(=O)N1CCC[C@H]1C(=O)N[C@@H](CCC(N)=O)C(=O)N[C@@H](CCCN=C(N)N)C(=O)N[C@@H](Cc1ccccc1)C(N)=O | . | 16%[60.1 µM] | . | . | . | . | .
CCOC(=O)C1CCCN(c2ccc([N+](=O)[O-])c3nonc23)C1 (configuration not stated) | 14µM* | 25µM* | 35µM* | -22% | 56µM* | 38* | 76* | Pol kappa inh-2=84*
O=C1NC(=O)N(Cc2ccc(F)cc2)C(=O)/C1=C\c1ccc(N2CCCC2)cc1 | 35µM* | ? | 32µM* | -25% | 14µM* | 67* | 60*
CN1CC[C@@]2(C)c3cc(O)ccc3N(C)C12 (some centres not stated) | -8%[57.1 µM] | -5%[60.1 µM] | ? | . | 28µM*! | . | .
CC(c1nccs1)N(C)C(=O)c1cn(Cc2cccc3ccccc23)nn1 (configuration not stated) | -1% | -8% | -4% | . | 38% | . | .
CC[n+]1c(/C=C/N(C)c2ccccc2)sc2ccc(Cl)cc21 | 50µM* | -11% | -7% | 2% | ? | . | .
OC(c1ccc(Cl)cc1)(c1cncnc1)c1ccccc1Cl (configuration not stated) | . | 11%[60.1 µM] | . | . | . | . | .
CC(=O)N1C[C@H](O)C[C@H]1C(=O)O | . | 6% | 4% | 7% | ? | . | .
O=C1NC(=S)NC(=O)C1=Cc1ccc2c(c1)CCN2CCCCl | ? | 10µM* | 2µM* | . | ? | . | . | PGK validate=2.3µM*
CCCNC(=O)c1ccc2c(=O)n3c(-c4ccc(C)cc4)csc3nc2c1 | -5% | -14% | 4% | . | ? | . | . | BAZ2B inh=4.5*;BAZ2B bead ctr=13µM*
COC(=O)c1nc(-c2ccc3c(n2)C(=O)C(N)=C(OC)C3=O)c(N)c(-c2ccc(OC)c(OC)c2O)c1C | ? | ? | 10µM* | . | 8.9µM* | 47* | ? | GALK confirm=5.3µM*;Redox cycling=6.7µM*;HEK293 tox=-4%
CC[C@H](C)/C=C(C)/C=C/C1=CC2=C(Cl)C(=O)[C@](C)(OC(C)=O)C(=O)C2=CO1 | . | 79µM* | 20µM* | -16% | 50µM* | . | .
CN1CCC2(CC1)NC(=O)c1ccccc1N2 | 18% | -2% | -3% | . | -20% | . | .
